HCV inhibitor = HCV inhibition | Huh7.5.1 HCVcc-Cre infection, luciferase reporter, 44 h | Potency, µM (titrated, usually from 41.8 µM), most hits filed as inhibitors | 340,000 compounds, 3.4% hits
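Seed cells (1,000/well) for 4 h; treat with compound and infect with HCVcc-Cre, moi about 0.5. Incubate 44 h, then detect luciferase activity.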
Marburg entry inh = Marburg virus entry inhibition; Potency, µM (doses to about 37.8 µM), most hits filed as inhibitors; Marburg virus pseudotyped entry inhibition, cell reporter; 300,000 compounds, 1.8% hits; calls by dose curve; tested in HEK293 cells
RE007 growth inh = less growth of the S. pombe RE007 Vpr strain; S. pombe RE007 Vpr strain, BacTiter-Glo ATP luminescence, 24 h; Potency, µM (highest dose often 92.2 µM), actives largely listed as inhibitors; 360,000 compounds, 0.21% hits; AID 651644; active means well fitted falling curve with a large enough effect; inconclusive means small, poorly fitted or top-dose-only effect; inactive means no such curve, though single readings can be large or run the other way; further: nearly all actives have a fitted effect of over 50% in size
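Fission yeast strain RE007, carrying one chromosomally integrated HIV-1 vpr copy, was seeded at OD 0.01 in PMG+AL medium with 23 nL pinned compound. After 24 h at 30 °C and 99% humidity, viability was read by BacTiter-Glo luminescence.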
FMDV antiviral = foot and mouth disease virus antiviral activity. FMDV antiviral cell-based qHTS. Potency, µM (top dose mostly 57.9 µM), usual class: inhibitors. 410,000 compounds, 1.2% hits; calls by dose curve; tested in HEK293T cells; further: read-out not given here; nearly all actives have a fitted effect of over 45% in size
Lassa entry inh = blocks Lassa virus binding to or entry into cells. Lassa virus pseudotype entry inhibition, cell reporter. Potency, µM (titrated, usually from 37.9 µM), hits mostly inhibitors. 300,000 compounds, 1.2% hits. AID 540256; calls by dose curve; tested in HEK293 cells; further: nearly all actives have a fitted effect of over 50% in size
Sm TGR block = S. mansoni TGR enzyme inhibition. Q962Y6. purified TGR, DTNB reduction, TNB absorbance 405 nm. Potency, µM (highest dose often 114 µM), hits mostly inhibitors. 360,000 compounds, 3% hits; further: nearly all actives have a fitted effect of over 60% in size
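TGR 20 nM + NADPH 100 uM (dispensed conc.), cpd preinc 15 min RT; start with NADPH (500 uM addition) then DTNB (15 mM addition). Kinetic TNB absorbance, 405 nm filter. Four-parameter Hill fit across titration.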
Hits are given with their value; 0 = inactive; ? = inconclusive; - = not tested or not shown; ! = not confirmed by another sample; [ ] = dose if it differs, or a comment. An excerpt weighted towards active compounds, which were near 7.2% of everything screened. Unless noted, the call rests on the fitted dose curve; in most records, active means well fitted curve in the direction sought with a large enough effect; inconclusive means small, poorly fitted or top-dose-only effect, or another doubt; inactive means no such curve, though single readings can be large; an effect the other way counts as inactive or inconclusive.

SMILES	HCV inhibitor	Marburg entry inh	RE007 growth inh	FMDV antiviral	Lassa entry inh	Sm TGR block
COC(=O)CC1c2ccccc2S(=O)(=O)N1Cc1ccccc1 (configuration not stated)	0	-	0	0	-	32µM
CSc1ccc(OCC(=O)Nc2ccc(N3CCOCC3)c(Cl)c2)cc1	10µM	0	0	?	0	0
O=C(c1cc2c(s1)-c1ccccc1S(=O)(=O)C2)N1CCCC1	0	-	0	0	-	0
Oc1c(C(c2ccc(Cl)cc2)N2CCCC2)cc(Cl)c2cccnc12 (configuration not stated)	?	-	0	0	-	3.2µM
Cc1cccc(/C=C/c2onc(C)c2[N+](=O)[O-])n1	?	0	?	14µM	0	-
Cc1cccc(-c2nc(CS(=O)CC(=O)NC3CCCCC3)c(C)o2)c1 (configuration not stated)	0	0	0	0	0	56µM
O=C(C[n+]1ccc2ccccc2c1)c1cccc2ccccc12	?	-	0	0	-	25.1µM
CCOC(=O)C1=C(C)NC(C)=C(C(=O)OC)C1c1ccco1 (configuration not stated)	0	0	0	0	0	0
CCCCC1=CC2=CC(=O)C(C)(OC(=O)CCc3ccccc3)C(=O)C2=CO1 (configuration not stated)	0	0	0	0	-	45µM
Cc1noc(C)c1S(=O)(=O)N(C)C[C@H]1Oc2ccc(NS(=O)(=O)c3ccc(F)cc3)cc2C(=O)N([C@H](C)CO)C[C@@H]1C	0	-	0	0	-	-
CN(C)CCC(c1ccc(Cl)cc1)c1ccccn1 (configuration not stated)	?	2.8µM!	0[18.4 µM]	0	0	0
O=C1[C@@H]2[C@H]3[C@H](O)[C@H](O)CC(=NOC[C@@H](O)COCc4ccco4)[C@H]3CC[C@H]2C(=O)N1C[C@@H]1CCCO1	-	0	-	-	-	-
CC(=O)c1ccc(OCC(C)C)c(CC(C(N)=O)C(N)=O)c1	0	0	0	-	0	0
CC(=O)c1cccc(NC(=O)[C@H](Cc2ccccc2)N2Cc3ccccc3C2=O)c1	-	0	-	0	0	0
COc1cccc(/C=N/NC(=O)N/N=C/c2cccc(OC)c2O)c1O	0	4.5µM	0	0	?	0
Cc1ccc(-n2cc(CNCCc3cscn3)c(-c3ccc(F)cc3)n2)cc1	?	13µM	0	0	?	0
COc1ccc(C(=O)NCCNc2ccccc2[N+](=O)[O-])cc1	0	-	0	0	-	-
COc1cnc(-c2ccccn2)nc1NC(C)C	?	11.2µM	0	0	?	0
CC(=O)c1cccc(Nc2nc(-c3ccccc3)cs2)c1	2.5µM	?	0	0	?	-
CC(=O)C1=NOC2C(=O)N(c3ccc(Cl)cc3)C(=O)C12 (configuration not stated)	0	-	0	0	-	3.5µM
CC(=O)OCC1=C(C(=O)O)N2C(=O)C(NC(=O)C(C)Cn3cc(Cl)cn3)C2SC1 (configuration not stated)	0	-	0	0	-	28µM
Cc1cccc(CSc2nc3sc(C)c(C)c3c(=O)n2Cc2ccco2)c1	0	0	0[3.69 µM]	0	0	0
CC(C)Oc1ccc(C(=O)NCC2Cc3cc(F)cc(-c4cnccn4)c3O2)cc1 (configuration not stated)	-	-	-	0	-	-
Cc1sc2nc(SCC(=O)C(C)(C)C)n(Cc3ccco3)c(=O)c2c1C	?	?	0	0	8.2µM	0
O=C(O)CC1c2ccccc2S(=O)(=O)N1Cc1ccccc1 (configuration not stated)	?	-	0	0	-	0
SMILES	HCV inhibitor	Marburg entry inh	RE007 growth inh	FMDV antiviral	Lassa entry inh	Sm TGR block
Fc1ccc(Nc2nc(NCc3ccco3)c3ccccc3n2)cc1	10µM	-	0	?	-	0
CCc1ccccc1N(CC)C(=O)Cn1nc(Cc2ccncc2)c2ccccc2c1=O	-	?	-	0	0	0
Cc1ccc(CNc2ncnc3cc(Cl)ccc23)cc1	11.2µM	-	0	?	-	0
COc1ccc2nc3oc(C(=O)Nc4cccc(C(F)(F)F)c4)cc3cc2c1	-	-	-	0	0	0
CCOC(=O)c1cccc(NC(=O)/C=C/c2ccc3c(c2)OCO3)c1	13µM	?	0	40µM	?	0
Nc1c2c(nc3c1CCC3)CCCC2	-	-	-	-	-	0
c1ccc(-c2ccc(-c3nc(-c4ccccn4)no3)cc2)cc1	?	?	40µM	2.8µM	?	0
